High-throughput results: PubChem, several laboratories
In the library only some 4.7% were active in any assay of this set; here they are far more common.
MPTP block: mitochondrial permeability transition pore inhibitors, primary screen, biochemical, isolated mouse mitochondria, absorbance; Ca2+ swelling absorbance, 30 min; inhibition, % at 10 µM; hit rate 1.4% among 360,000;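 active = inhibition of 50% or more, scaled per plate between neutral and stimulator controls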;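 note: 0% = DMSO wells given calcium and 100% = 1 mM EGTA wells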
ADAM17 inh: ADAM17 inhibitors, primary screen, biochemical, QFRET; hit rate 0.83% among 370,000; recombinant ADAM17, EDANS/DABCYL FRET peptide cleavage; inhibition, % at 6.95 µM; Disintegrin and metalloproteinase domain-containing protein 17 (Homo sapiens), P78536;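 active = inhibition above the mean of compounds lying between control limits plus 3 SD, set per campaign, cut at about 8.5% in these data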;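 note: 0% = DMSO-only wells as the low control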
ADAM10 inh: human ADAM10 inhibitors, primary screen, biochemical, QFRET, HTS; recombinant ADAM10, EDANS/DABCYL FRET peptide cleavage, 3 h; Disintegrin and metalloproteinase domain-containing protein 10 (Homo sapiens), O14672; hit rate 0.62% among 370,000; AID 720582, 2013; inhibition, % at 7 µM;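 active = inhibition above a per-campaign cutoff equal to the mean of compounds falling between control-based bounds plus 3 SD, cut at about 20% in these data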;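 note: 0% = DMSO wells while the 100% control is not disclosed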
proKLK7 act: proKLK7 zymogen activators, primary screen, biochemical, fluorescence intensity; activation, % at 7 µM; Kallikrein-7 (Homo sapiens), P49862; hit rate 0.9% among 370,000; purified proKLK7, EDANS-DABCYL substrate fluorescence; 100% is mature enzyme control, 0% vehicle;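 active = activation above the mean of all tested compounds plus 3 SD, computed per campaign excluding outliers beyond control limits, cut at about 13% in these data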
Target sequence (P49862 whole entry, looked up): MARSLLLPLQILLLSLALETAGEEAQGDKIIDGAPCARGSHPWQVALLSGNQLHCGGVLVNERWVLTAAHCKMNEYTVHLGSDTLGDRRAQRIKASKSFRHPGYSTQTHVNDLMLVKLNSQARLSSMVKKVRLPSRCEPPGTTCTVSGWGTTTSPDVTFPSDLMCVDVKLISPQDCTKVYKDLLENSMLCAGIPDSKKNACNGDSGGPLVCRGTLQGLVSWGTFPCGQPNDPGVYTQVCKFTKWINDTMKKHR
DSG3 Ab inh: inhibitors of pemphigus antibody binding to DSG3, primary screen, biochemical, bead-based, flow cytometry, scFv-GFP. hit rate 0.48% among 310,000. binding (percent of control), % at 10 µM. Desmoglein-3 (Homo sapiens), P32926. DSG3-coupled beads, scFv-anti-DSG3-GFP binding; hits give low values. AID 588358, 2011;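 active = binding more than 3 SD below its plate's average and above zero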;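 note: hits lower antibody fragment binding to DSG3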
rCAG binder: binders of r(CAG) RNA repeats, primary screen, biochemical, fluorescence | hit rate 1.3% among 370,000 | r(CAG) RNA repeat, TO-PRO-1 dye displacement fluorescence | inhibition, % at 3 µM;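 active = inhibition above the plate cutoff, the mean of all test compounds on that plate plus 3 SD, cut at about 35% in these data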;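 note: 0% = DMSO alone and 100% = 100 µM mitoxantrone as full dye displacement; higher means more dye released from RNA so lower well fluorescence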
MPTP counter: fluorescence retest of MPTP screen hits in isolated mitochondria, single concentration; membrane potential, Rhodamine 123 fluorescence; hit rate 78% among 5,000; shares compounds with MPTP block; AID 624504, 2012; inhibition, % at 10 µM; in the data active = inhibition above about 22%;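 note: 0% = DMSO vehicle and 100% = positive control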
MPTP swell DR: mitochondrial permeability transition pore inhibitors, dose response, biochemical, absorbance, uHTS hits | shares compounds with MPTP block | isolated mitochondria swelling | IC50, µM | hit rate 58% among 780; in the data active = IC50 below about 20 µM
MPTP cs DR: fluorescent counter-screen in isolated mitochondria, dose response, counter-screen for MPTP inhibitor project, biochemical, fluorescence, uHTS hits; isolated mitochondria counterscreen, fluorescence read-out; AID 651564, 2012; IC50, µM; hit rate 49% among 780; shares compounds with MPTP block; in the data active = IC50 below about 80 µM
Numbers without * were called inactive; . = no result given.

SMILES | MPTP block | ADAM17 inh | ADAM10 inh | proKLK7 act | DSG3 Ab inh | rCAG binder | others
O=C(C=P(c1ccccc1)(c1ccccc1)c1ccccc1)c1ccccc1-c1ccccc1C(=O)C=P(c1ccccc1)(c1ccccc1)c1ccccc1 | 94* | 4 | -1 | 0 | 92 | 8 | MPTP counter=99*
COc1ccc(CCC(=O)Nc2ccc(Cl)c(S(=O)(=O)N3CCCC3)c2)cc1 | 96* | 2 | 7 | 0 | 91 | 11 | MPTP counter=85*
C=CCN1C(=O)[C@@H](CC(=O)NCCCOC)[C@]2(C(=O)OC)CCCCC=C12 | . | 2 | 0 | 0 | . | 0
CCOC(=O)[C@@]12CCCC3=C1N(CCC3)C(=O)[C@H]2CC(=O)N1CCOCC1 | . | -4 | 1 | 0 | . | 2
COc1ccc(S[C@]2(C(=O)NCCc3ccccc3)CC(=O)N[C@@H]2c2ccc(OC)cc2)cc1 | . | 7 | 9 | 1 | . | 2
Cc1cc(C)c2nc3sc(C(=O)N4CCOCC4)c(N)c3cc2c1 | 3 | -15 | -38 | 2 | 92 | 12
O=C1Cn2nnc(-c3ccccc3)c2C2c3cc(Br)ccc3CCN12 (stereo not drawn) | . | -3 | -7 | 1 | . | 3
CCOC(=O)[C@]12CCCC=C1N(CCCOC)C(=O)[C@@H]2CC(=O)NCC1CCCCC1 | . | -4 | -10 | 0 | . | -1
Cc1ccc(-c2noc(CCC(=O)NCCCN3CCN(c4ccc(F)cc4)CC3)n2)cc1 | 93* | 1 | 4 | 1 | . | -6 | MPTP counter=8;MPTP swell DR=7*;MPTP cs DR=28*
Cn1c(CC(=O)Nc2ccc(Cl)c(Cl)c2)n[nH]c1=S | 0 | 2 | 8 | 0 | . | 2
CCN1C(=O)C(CC(=O)Nc2ccc(OC)cc2)N(Cc2ccc(OC)c(OC)c2)C1=S (stereo not drawn) | 1 | 6 | 0 | 0 | 115 | 3
c1ccc(CNc2nc(NCc3ccccc3)c3sccc3n2)cc1 | 91* | 1 | 6 | 1 | . | 2 | MPTP counter=104*
CCCc1cc(=O)n2[nH]c(C)c(-c3ccccc3)c2n1 | -5 | -8 | -20 | -5 | 101 | 1
CCOC(=O)CC[C@H]1CC[C@]2(CCCN(C3CCCCC3)C2)O1 | . | -1 | -5 | 0 | . | 0
COc1ccc2c(c1OC)C(CC(C)=O)N1CCc3cc4c(cc3C1C2=O)OCO4 (stereo not drawn) | 0 | -4 | -6 | 0 | . | 1
CCOC(=O)c1oc2cc(O)cc(C)c2c1C | -1 | -25 | -81 | -20 | 96 | 0
COC(=O)[C@]12C[C@H](CC(=O)N3CCOCC3)C(=O)N(CCC3=CCCCC3)C1=C[C@H](C(C)(C)C)O[C@@H]2C | . | 0 | 2 | 0 | . | -1
CCO/C=N/Nc1nc(C(F)(F)F)nc2c1cnn2Cc1ccccc1 | 3 | 3 | 2 | 1 | 104 | 24
O=C(Nc1cccc(C(F)(F)F)c1)C(Sc1ncnc2ccccc12)c1ccccc1 (stereo not drawn) | 60* | 1 | 0 | 0 | 107 | 6 | MPTP counter=68*
O=C(CSc1ccc(F)cc1)Nc1ccc(Br)cc1 | 58* | 3 | 5 | 0 | 90 | 1 | MPTP counter=67*
CC(=O)c1cccc(NC(=S)NCc2ccco2)c1 | 2 | -2 | 0 | 0 | 96 | 7
C#CCOCCOCCOCCNc1nc(N2CCN(C(=O)[C@H](CCCCN)n3cc(CN)nn3)CC2)nc(N2CCN(C(=O)[C@H](CCCCN)n3cc([C@@H](N)[C@H](C)CC)nn3)CC2)n1 | 88* | -3 | -2 | -1 | 111 | 12 | MPTP counter=-14;MPTP swell DR=6.4*;MPTP cs DR=65*
CCc1ccc(OCC(=O)Nc2ccc(-c3cc4ccccc4oc3=O)c(OC)c2)cc1 | 101* | -15 | -62 | -1 | 102 | 4 | MPTP counter=97*
O=S(=O)([N-]c1nc2ccccc2nc1-n1cc[n+](Cc2ccccc2)c1)c1ccc(Br)cc1 | 4 | -12 | -25 | 1 | 106 | 0
c1ccc2[nH]c(COCc3nc4ccccc4[nH]3)nc2c1 | . | -6 | -4 | . | . | .
SMILES | MPTP block | ADAM17 inh | ADAM10 inh | proKLK7 act | DSG3 Ab inh | rCAG binder | others
Cc1onc(-c2ccccc2)c1C(=O)NCC1CCN(C(=O)C(=O)c2cccs2)CC1 | . | 0 | 6 | 0 | . | 1
Cn1c(CC(=O)NCCO)c(Sc2ccccc2)c2ccccc21 | 0 | -3 | -11 | 0 | 102 | -4
O=C(COc1c(F)c(F)c(C(F)(F)F)c(F)c1F)Nc1ccc(N2CCOCC2)c(Cl)c1 | 90* | 4 | 7 | 0 | 106 | -10 | MPTP counter=78*
O=C(NC1CCCCC1)C(c1ccc(C(F)(F)F)cc1)n1c(=O)c(-c2ccco2)nc2ccccc21 (stereo not drawn) | -2 | -28 | -87 | -2 | . | 20
CCCN(Cc1ccccc1)C(=S)Nc1cccc(C(F)(F)F)c1 | 60* | 2 | 1 | 1 | 109 | -4 | MPTP counter=63*
Cc1cc(C(=O)NC2CCCc3c2cnn3-c2ccc(C(C)(C)C)cc2)nn1C (stereo not drawn) | 89* | 1 | 2 | 0 | 103 | -7 | MPTP counter=105*
CC(C)CNC(=S)Nc1ccc(Oc2ccccc2)cc1 | 92* | 3 | 0 | 0 | 99 | -1 | MPTP counter=98*
O=C(c1cc(COc2cccc(C(F)(F)F)c2)on1)N1CCC(c2ccncc2)CC1 | 97* | 3 | -1 | 0 | 92 | -9 | MPTP counter=99*
C[C@H](O)[C@@H]1CN2CCc3ccc(-c4ccc5c(c4)OCO5)cc3[C@@H]2C[C@@H]1N(C)C(=O)NC1CCCCC1 | . | -1 | -10 | 1 | . | 5
Cc1nnc(SCC(=O)N(Cc2ccccc2)C(C)(C)C)[nH]c1=O | 0 | 3 | 2 | -1 | 98 | -2
CN(C)CCCNC(=S)NCC(c1ccc(Cl)cc1Cl)c1c[nH]c2ccccc12 (stereo not drawn) | 77* | -2 | 6 | 0 | 105 | 11 | MPTP counter=-23
Cc1nc(NC(C)c2ccccc2)c2oc3ccccc3c2n1 (stereo not drawn) | 64* | -2 | 3 | 0 | 100 | 3 | MPTP counter=96*
N#Cc1cccc(S(=O)(=O)NNC(=O)C23CC4CC(CC(C4)C2)C3)c1 | 0 | -5 | -16 | 0 | 96 | 5
CCOc1ccc(C2C=C(c3ccc(C)cc3)Nc3nnnn32)cc1 (stereo not drawn) | 73* | -12 | -34 | -1 | . | -1 | MPTP counter=26*
